Values without a mark were called inactive. Inconclusive results are not listed. Some of the results follow. The source made the active and inactive calls. Unless noted, the call rests on the fitted dose curve; in most records, active means well fitted curve in either direction with a large enough effect (not every such curve was filed as active); inconclusive means small, poorly fitted or top-dose-only effect, or another doubt; inactive means flat fitted curve, though single readings scatter.
Experiments:
[1] = qHTS Assay for Inhibitors of Fructose-1,6-bisphosphate Aldolase from Giardia Lamblia: Coupling assay counterscreen confirmation (AID 2795; active means well fitted inhibition curve with a large enough effect; further: on the % scale 0 is the no-effect control and ±100 the full control effect; nearly all actives have a fitted effect of over 55% in size)
Procedure, shortened: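 Compounds at up to 57.5 uM final tested against the coupling enzymes and resorufin-type fluorescent detection only, aldolase omitted. Ex 525 nm/em 598 nm read after 10 min enzyme-compound and 20 min substrate incubations, room temperature.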

[2] = target: Lysosomal acid glucosylceramidase (Homo sapiens) (UniProt P04062); experiment: Glucocerebrosidase-p2 (AID 348; in the data active means potency below about 10 µM; further: potency means the concentration at half of the fitted maximal effect); settings: purified GBA, blue fluorogenic substrate, 40 min
Chain of Lysosomal acid glucosylceramidase (Homo sapiens) (P04062 whole entry, looked up): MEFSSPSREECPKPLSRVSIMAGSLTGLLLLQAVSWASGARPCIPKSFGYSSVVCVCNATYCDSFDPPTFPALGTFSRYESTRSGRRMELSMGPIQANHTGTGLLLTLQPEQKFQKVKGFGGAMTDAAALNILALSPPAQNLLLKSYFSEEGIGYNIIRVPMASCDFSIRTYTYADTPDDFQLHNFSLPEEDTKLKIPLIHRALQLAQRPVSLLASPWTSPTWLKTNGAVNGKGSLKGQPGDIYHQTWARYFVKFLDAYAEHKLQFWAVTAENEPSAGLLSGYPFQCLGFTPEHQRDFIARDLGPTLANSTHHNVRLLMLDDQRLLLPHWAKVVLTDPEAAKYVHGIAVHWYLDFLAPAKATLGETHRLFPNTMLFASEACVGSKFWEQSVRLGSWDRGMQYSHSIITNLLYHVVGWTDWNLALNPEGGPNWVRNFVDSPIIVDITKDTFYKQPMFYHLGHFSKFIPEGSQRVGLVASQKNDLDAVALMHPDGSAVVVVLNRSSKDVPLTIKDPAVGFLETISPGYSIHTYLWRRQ
Procedure, shortened: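 Compounds titrated from 0.6 nM upwards against 0.2 nM enzyme in pH 5.9 citric acid/KH2PO4, taurocholate, tween-20; blue fluorogenic substrate 80 uM, 40 min room temperature, stopped and read Ex 365/Em 440 for AC50.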

[3] = AP1 Signaling Pathway (AID 357); settings: ME-180 AP-1-bla reporter, EGF-induced, beta-lactamase ratio, 5 h; at 7.69 µM (top of the series) unless noted;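 further: ME-180 reporter cells stimulated with EGF at its EC50 level; on the % scale 0 is the no-effect control and ±100 the full control effect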
Procedure, shortened: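 Titration-series screen for positive or negative modulators of EC50 EGF-induced signaling in ME-180 cells carrying an AP-1-driven beta-lactamase reporter. After 5 hours at 37 degrees Celsius, CCF4 460nm/530nm emission ratio gave %Activity; AC50 values derived.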

[4] = target: Cytochrome P450 1A2 (Homo sapiens) (UniProt P05177); experiment: p450-cyp1a2 (AID 410; calls by dose curve; further: potency means the concentration at half of the fitted maximal effect;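 on activity change, negative = inhibition: -100% = full effect of reference inhibitor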)
Chain of Cytochrome P450 1A2 (Homo sapiens) (P05177 whole entry, looked up): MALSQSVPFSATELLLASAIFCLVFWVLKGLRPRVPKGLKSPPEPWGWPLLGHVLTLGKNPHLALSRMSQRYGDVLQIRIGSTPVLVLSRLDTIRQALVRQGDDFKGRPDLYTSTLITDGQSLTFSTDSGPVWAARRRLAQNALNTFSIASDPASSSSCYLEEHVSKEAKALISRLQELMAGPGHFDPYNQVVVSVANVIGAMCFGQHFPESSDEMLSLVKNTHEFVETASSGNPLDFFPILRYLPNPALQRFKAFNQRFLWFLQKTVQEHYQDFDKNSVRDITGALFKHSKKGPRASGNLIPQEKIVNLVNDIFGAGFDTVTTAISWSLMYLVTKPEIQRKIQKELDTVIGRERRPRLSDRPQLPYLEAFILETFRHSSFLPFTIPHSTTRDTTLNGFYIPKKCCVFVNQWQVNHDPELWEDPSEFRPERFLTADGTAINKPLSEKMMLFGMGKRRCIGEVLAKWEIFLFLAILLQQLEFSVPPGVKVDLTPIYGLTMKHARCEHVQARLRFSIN
Procedure, shortened: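 Inhibition was calculated relative to 57 uM furafylline (full inhibition). The reaction used human CYP1A2 at 20nM with Luciferin-ME at its Km, 100uM, driven by an NADPH-regenerating system for 60 min at room temperature.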

[5] = NFAT Signaling Pathway (AID 444); settings: Jurkat NFAT-bla M1, carbachol, beta-lactamase ratio, 5 h; at 7.69 µM (top of the series) unless noted;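 further: carbachol stimulus at about its EC50 of 1 µM final; on the % scale 0 is the no-effect control and ±100 the full control effect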
Procedure, shortened: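 Jurkat cells carrying an NFAT-driven β-lactamase reporter and co-transfected muscarinic M1 receptor were treated with compound plus carbachol (1 uM final, an EC50 level) for 5 h at 37 °C. CCF4 loading followed for 1 h at RT; 460/530 nm ratio gave %activity.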

[6] = Stat Signaling Pathway (AID 446); settings: ME-180 SIE beta-lactamase reporter, IL-6 stimulated, 5 h; at 7.69 µM (top of the series) unless noted;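 further: ME-180 cervical cancer cells given 40 pM IL-6 alongside compound; SIE-controlled beta-lactamase reporter measured as 460/530 nm FRET emission ratio; on the % scale 0 is the no-effect control and ±100 the full control effect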
Procedure, shortened: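 Screening format detects activators and inhibitors alike: ME-180 SIE-bla cells stimulated at 40 pM IL-6 for 5 hrs with compound, then dual-emission beta-lactamase read at 405 nm excitation.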

[7] = target: Glucocorticoid receptor (Homo sapiens) (UniProt P04150); experiment: GR-GFP Redistribution (AID 450;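 active means compounds whose dose series gives a full or clear partial fitted curve of increased nuclear translocation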; further: potency means the concentration at half of the fitted maximal effect); settings: U2OS GR-GFP nuclear translocation, laser cytometry, 2 h
Chain of Glucocorticoid receptor (Homo sapiens) (P04150 whole entry, looked up, the tested form may be a part): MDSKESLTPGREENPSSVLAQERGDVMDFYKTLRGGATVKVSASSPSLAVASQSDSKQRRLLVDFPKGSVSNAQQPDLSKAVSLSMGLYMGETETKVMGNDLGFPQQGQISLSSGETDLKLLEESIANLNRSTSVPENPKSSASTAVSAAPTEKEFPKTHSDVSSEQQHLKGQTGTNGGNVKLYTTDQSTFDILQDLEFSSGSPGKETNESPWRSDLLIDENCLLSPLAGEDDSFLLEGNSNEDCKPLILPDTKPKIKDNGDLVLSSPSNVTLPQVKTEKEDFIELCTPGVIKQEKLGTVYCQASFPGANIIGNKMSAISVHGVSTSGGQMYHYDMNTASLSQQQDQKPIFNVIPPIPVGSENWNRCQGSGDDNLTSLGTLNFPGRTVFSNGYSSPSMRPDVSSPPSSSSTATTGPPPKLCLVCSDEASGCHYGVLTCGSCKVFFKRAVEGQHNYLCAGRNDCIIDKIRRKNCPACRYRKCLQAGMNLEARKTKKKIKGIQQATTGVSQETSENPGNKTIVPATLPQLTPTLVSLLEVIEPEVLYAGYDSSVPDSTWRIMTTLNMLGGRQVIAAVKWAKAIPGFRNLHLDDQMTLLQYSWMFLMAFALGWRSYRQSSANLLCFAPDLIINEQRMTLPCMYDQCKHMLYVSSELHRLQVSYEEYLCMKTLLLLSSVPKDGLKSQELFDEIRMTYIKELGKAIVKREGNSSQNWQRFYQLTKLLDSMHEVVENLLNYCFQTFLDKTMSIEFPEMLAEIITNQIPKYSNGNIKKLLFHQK

[8] = target: Glucocorticoid receptor (Homo sapiens) (UniProt P04150); experiment: GR-EFC Redistribution (AID 451; calls by dose curve; further: potency means the concentration at half of the fitted maximal effect); settings: CHO-K1 GR-EFC translocation, beta-gal luminescence, 2 h
Procedure, shortened: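 CHO-K1 cells stably expressing nuclear-localized β-gal enzyme acceptor and GR fused C-terminally to the enzyme donor fragment; ligand-driven nuclear translocation restores β-gal by complementation. Compounds titrated up to 46 uM final, 2 h at 37 °C; luminescence read.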

[9] = target: Mitogen-activated protein kinase 10 (Mus musculus) (UniProt Q61831); experiment: JNK3 AlphaScreen Assay (AID 530);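 further: kinase came from lysate of stimulated human HepG2 cells; signal reports phosphorylation of biotinylated GST-cJun 1-79 at Ser73 with 10 µM ATP; on the % scale 0 is the no-effect control and ±100 the full control effect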
Procedure, shortened: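 JNK3 came from HepG2 lysates pre-activated with IL-1beta and TNF-alpha and phosphorylated biotinylated GST-cJun (1-79) at 10 uM ATP, pH 7.6, room temperature. Compounds were titrated. AlphaScreen signal used anti-phospho-cJun (Ser73) antibody.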

COc1ccc(OC)c(Nc2nc(-c3ccc(O)c(O)c3)cs2)c1
outcome [1]: inactive

CN(C)CCCNc1ncnc2nc[nH]c12
Potency [2]: > 11.4 µM | activity change, negative = inhibition [3]: -0.851% | Potency [4]: inactive | activity change, negative = inhibition [5]: -10.5% | activity, negative = inhibition [6]: 3.41% | Potency [7]: > 46 µM | Potency [8]: > 9.22 µM | Potency [9]: inactive

O=C(O)c1cccc(C(=O)O)c1S(=O)Cc1ccccc1 (stereo not given)
Potency [2]: > 11.4 µM | activity change, negative = inhibition [3]: 5.26% | Potency [4]: inactive | activity change, negative = inhibition [5]: 7.39% | activity, negative = inhibition [6]: 6.2% | Potency [7]: > 46 µM | Potency [8]: > 9.22 µM | Potency [9]: inactive

Cc1nc2cnc(OCc3ccccc3)nc2n(Cc2ccc(F)cc2)c1=O
Potency [2]: > 11.4 µM | activity change, negative = inhibition [3]: -22.4% | Potency [4]: 7.94 µM (active) | activity change, negative = inhibition [5]: -22.3% | activity, negative = inhibition [6]: -3.29% | Potency [7]: > 9.22 µM | Potency [8]: > 46 µM | Potency [9]: inactive
